# The other results are listed elsewhere or left out. Active and inactive are the calls of the source.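 Rule for the calls: active = mean inhibition above the solvent-only control wells' mean plus 3 SD (cut at about 22% in these data); inactive = the rest.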
# Assay: reduced optical density, T4-challenged addAB+ bacteria – absorbance, E. coli V3065, T4 phage, counter-screen for RecBCD inhibitor project, confirmation (AID 651984);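 note: higher means less bacterial growth from phage killing when AddAB is blocked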
# Settings: E. coli expressing H. pylori AddAB + T4 phage, OD growth; at 11.9 µM; hits give high values; gene 2 mutant T4, recBCD-deleted host
row,Structure (SMILES),inhibition
1,CC1=C(C/C=C(\C)CCCC(C)CCCC(C)CCCC(C)C)C(=O)c2ccccc2C1=O (configuration not stated),-1.36% (inactive)
2,S=C(NCC1COc2ccccc2O1)Nc1ccc(Br)cc1 (configuration not stated),6.67% (inactive)
3,CCN1CCN(C(=O)N[C@@H](C(=O)N[C@@H]2C(=O)N3C(C(=O)O)=C(CSc4nnnn4C)CS[C@H]23)c2ccc(O)cc2)C(=O)C1=O,3.42% (inactive)
4,CCn1cc(C(=O)NCCO)c(=O)c2cc(F)c(N3CCN(C)CC3)cc21,104% (active)
5,Cc1ccc(NC(=O)Nc2nnc(-c3ccncc3)s2)cc1,9.8% (inactive)
6,CC(=O)NC(c1cccs1)c1cc(Br)c2cccnc2c1O (configuration not stated),16.1% (inactive)
7,CC1(C(=O)NS(=O)(=O)c2ccccc2)CCN1C(=O)C/C=C/c1ccccc1 (configuration not stated),-0.33% (inactive)
8,CCCCC(=O)NC(c1ccc(OC)c(OC)c1)c1ccc2cccnc2c1O (configuration not stated),25.8% (active)
9,CCNC(=S)N(CCc1c(C)[nH]c2ccc(C)cc12)Cc1ccco1,-0.97% (inactive)
10,CCN1CCN(c2nc(Nc3cc(OC)ccc3OC)nc(Nc3cc(OC)ccc3OC)n2)CC1,-2.43% (inactive)
11,Cc1ccc(-c2cnc(C(O)c3cc(Cl)cc(Cl)c3)[nH]2)cc1 (configuration not stated),16.9% (inactive)
12,NC1=NC(=O)C(Cc2cccc(Cl)c2Cl)S1 (configuration not stated),-2.48% (inactive)
13,O=C1c2ccccc2C2=Nc3ccccc3SC(c3ccccc3F)C12 (configuration not stated),3.38% (inactive)
14,CC(C)(C)C(=O)Nc1c(Br)c(C2CC2)nn1-c1ccccc1,0.42% (inactive)
15,COc1cccc(C(O)c2ncc(-c3ccc4ccccc4c3)[nH]2)c1 (configuration not stated),13.4% (inactive)
16,C=CCNC(=O)CSc1nc2sc(C)c(C)c2c(=O)[nH]1,-2.04% (inactive)
17,C=CCn1c(=O)c(C(=O)NCc2ccc3c(c2)OCO3)c(O)c2ccccc21,6.71% (inactive)
